An excerpt weighted towards active compounds, which were near 2.4% of everything screened.
ADAM10 inh: inhibits human ADAM10. O14672. recombinant ADAM10, EDANS/DABCYL FRET peptide cleavage, 3 h. inhibition, % at 7 µM. 370,000 tested, 0.62% active. AID 720582;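 active means inhibition above a per-campaign cutoff equal to the mean of compounds falling between control-based bounds plus 3 SD, cut at about 20% in these data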;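 further: 0% = DMSO wells while the 100% control is not disclosed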
A3G deaminase: inhibitors of human APOBEC3G DNA deaminase; Q9HC16; recombinant A3G, ssDNA deamination FAM/TAMRA fluorescence; inhibition, % at 20 µM; 330,000 tested, 0.28% active; AID 493012;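 active means inhibition of at least 40% at 20 µM, with no more than 30% in the related APOBEC3A deaminase screen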;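 further: plate controls were DMSO wells with A3G for no effect and wells lacking A3G enzyme for full effect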
CendR NRP1 mod: alters CendR peptide binding to human NRP-1; O14786; FAM-RPARPAR peptide binding to NRP-1, fluorescence polarization; inhibition, % at 25 µM; 360,000 tested, 0.85% active; AID 602438;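 active means inhibition or corrected inhibition above about 18%, plus a signal ratio from 0.5 to 1.5, limit read from the data, passing the limit was not always enough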
A3A deaminase: inhibitors of human APOBEC3A DNA deaminase | P31941 | recombinant A3A, FAM/TAMRA ssDNA deamination fluorescence | inhibition, % at 20 µM | 330,000 tested, 0.41% active | AID 493011;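 active means at least 40% inhibition at 20 µM here, with at most 30% in a related deaminase screen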;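 further: plate controls were A3A with DMSO for no effect and wells lacking A3A enzyme for full effect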
ADAM17 inh: inhibitors of human ADAM17. recombinant ADAM17, EDANS/DABCYL FRET peptide cleavage. inhibition, % at 6.95 µM. 370,000 tested, 0.83% active. AID 720648;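 active means inhibition above the mean of compounds lying between control limits plus 3 SD, set per campaign, cut at about 8.5% in these data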;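 further: 0% = DMSO-only wells as the low control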
Target sequence (P78536 215-824 limits assumed): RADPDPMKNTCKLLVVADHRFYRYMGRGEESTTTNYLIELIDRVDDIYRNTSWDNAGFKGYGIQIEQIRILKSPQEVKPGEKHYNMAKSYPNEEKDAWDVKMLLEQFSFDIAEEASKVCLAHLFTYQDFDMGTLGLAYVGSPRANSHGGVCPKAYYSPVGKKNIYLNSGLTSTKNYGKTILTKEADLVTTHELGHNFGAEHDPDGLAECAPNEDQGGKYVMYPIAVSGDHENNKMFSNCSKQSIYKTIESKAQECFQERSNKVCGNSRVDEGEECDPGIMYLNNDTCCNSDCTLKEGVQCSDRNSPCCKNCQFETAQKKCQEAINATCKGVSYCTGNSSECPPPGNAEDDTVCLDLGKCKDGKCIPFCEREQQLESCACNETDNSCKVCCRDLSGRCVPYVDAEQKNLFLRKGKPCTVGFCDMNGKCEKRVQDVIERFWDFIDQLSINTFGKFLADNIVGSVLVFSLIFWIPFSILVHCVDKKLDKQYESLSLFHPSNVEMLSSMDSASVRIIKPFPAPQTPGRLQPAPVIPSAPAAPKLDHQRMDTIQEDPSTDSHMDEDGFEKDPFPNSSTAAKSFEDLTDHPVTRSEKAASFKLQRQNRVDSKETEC
ADAM10 confirm: confirmation of inhibitors of human ADAM10 | shares compounds with ADAM10 inh | ADAM10 QFRET peptide cleavage, EDANS fluorescence | inhibition, % at 6.95 µM | 2,100 tested, 1% active | AID 743208;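 active means inhibition above about 20% chosen separately for each screening run, limit read from the data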;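 further: 0% = DMSO wells and 100% = marimastat wells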
ADAM17 counter: ADAM17 inhibition, counter-screen for ADAM10 exosite hits. AID 743214. ADAM17 QFRET peptide cleavage, EDANS fluorescence. inhibition, % at 6.95 µM. shares compounds with ADAM10 inh. 2,100 tested, 0.5% active;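 active means mean triplicate inhibition above the solvent-only control wells' mean plus 3 SD, cut at about 12% in these data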;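 further: 0% = DMSO wells and 100% = marimastat wells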
ADAM10 ctr: inhibits human ADAM10 in ADAM17 exosite counter-screen; shares compounds with ADAM17 inh; recombinant ADAM10, EDANS/DABCYL FRET peptide cleavage, 3 h; inhibition, % at 6.95 µM; 2,900 tested, 47% active;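 active means mean inhibition over the triplicate runs exceeds the activity threshold set in the earlier primary screen, cut at about 20% in these data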;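 further: 0% = DMSO wells and 100% = marimastat wells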
ADAM17 confirm: human ADAM17 inhibition, confirmation; shares compounds with ADAM17 inh; 2,900 tested, 65% active; AID 743257; recombinant ADAM17, EDANS/DABCYL QFRET peptide cleavage; inhibition, % at 6.95 µM;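 active means mean inhibition across replicates above the hit cutoff set in the primary screen, cut at about 8.5% in these data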;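 further: 0% = DMSO wells and 100% = marimastat wells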
* marks the source's active call; other numbers are inactive results.

How did N#Cc1ccc(Nc2nc(-c3ccccc3)cs2)cc1 do in these assays?
ADAM10 inh: -24; CendR NRP1 mod: 6; ADAM17 inh: -2

Results for COc1ccc(N2CCN(C(CNC(=O)C(=O)NCc3cccnc3)c3ccco3)CC2)cc1 (centres undefined) ?
ADAM10 inh: 5; A3G deaminase: -3; CendR NRP1 mod: 2; A3A deaminase: 12; ADAM17 inh: 1

What do the screens show for `COc1cccc(C2=CC(=O)CCC2)c1`?
ADAM10 inh: -31; A3G deaminase: -9; CendR NRP1 mod: 11; A3A deaminase: -3; ADAM17 inh: -9

What do the screens show for `Cc1ccc(SCC2(O)CCN(S(=O)(=O)c3ccc(Cl)cc3)CC2)cc1`?
ADAM10 inh: 29*; A3G deaminase: -1; CendR NRP1 mod: -5; A3A deaminase: -4; ADAM17 inh: 17*; ADAM10 confirm: 3; ADAM17 counter: 0; ADAM10 ctr: 28*; ADAM17 confirm: 16*

How did CC(C)(C)C1CCc2nc(NC(=O)Cc3cn4ccsc4n3)sc2C1 (centres undefined) do in these assays?
ADAM10 inh: 23*; A3G deaminase: -1; CendR NRP1 mod: 5; A3A deaminase: 2; ADAM17 inh: 20*; ADAM10 confirm: 3; ADAM17 counter: 2; ADAM10 ctr: 21*; ADAM17 confirm: 9.7*

What do the screens show for `O=C1NC[C@H](Cc2ccccc2)N(C[C@@H]2CCCN2C[C@H](Cc2ccccc2)N2C[C@H](Cc3ccccc3)N(CC3CCCCC3)C(=O)C2=O)C1=O`?
ADAM10 inh: 5; CendR NRP1 mod: -6; ADAM17 inh: 2

What do the screens show for `O=C(c1ccc(Cl)c(Cl)c1)N1CCC(=O)N(C(COCc2ccc(Cl)cc2)Cc2ccccc2)CC1` (centres undefined)?
ADAM10 inh: 20*; A3G deaminase: -5; CendR NRP1 mod: 4; A3A deaminase: -1; ADAM17 inh: 9.5*; ADAM10 confirm: 10; ADAM17 counter: 3; ADAM10 ctr: 34*; ADAM17 confirm: 16*

What do the screens show for `Cc1cc(Oc2cccnc2)ccc1NC(=O)Cc1c(C)[nH]c2ccccc12`?
ADAM10 inh: -4; ADAM17 inh: -2

How did CCc1nc2ccc(C(=O)Nc3cc(-c4ccccc4)ccc3OC)cn2c1N(C)Cc1nccs1 do in these assays?
ADAM10 inh: 27*; CendR NRP1 mod: -4; ADAM17 inh: 11*; ADAM10 confirm: 6; ADAM17 counter: 2; ADAM10 ctr: 20; ADAM17 confirm: 15*

Results for COC(=O)[C@H](C(C)C)N1Cc2nnn(Cc3ccccc3)c2C=CS1(=O)=O ?
ADAM10 inh: -1; ADAM17 inh: -2

What do the screens show for `O=C(Nc1cc(Oc2ccccc2)cc([N+](=O)[O-])c1)C12CC3CC(C1)CC(n1cnc(Cl)n1)(C3)C2`?
ADAM10 inh: 22*; A3G deaminase: -6; CendR NRP1 mod: -10; A3A deaminase: 0; ADAM17 inh: 9.7*; ADAM10 confirm: 8; ADAM17 counter: 3; ADAM10 ctr: 28*; ADAM17 confirm: 11*

How did CCC(=O)N1CCc2cc(Br)c(S(=O)(=O)NC3CCN(Cc4ccccc4)CC3)cc21 do in these assays?
ADAM10 inh: 3; ADAM17 inh: 2

How did NC(=S)N=Nc1c(O)[nH]c2ccc(F)cc12 do in these assays?
ADAM10 inh: -4; A3G deaminase: -11; CendR NRP1 mod: 13; A3A deaminase: -2; ADAM17 inh: -1

How did N#CCC[C@@H]1CC[C@]2(CCCN(Cc3ccccc3)C2)O1 do in these assays?
ADAM10 inh: 1; ADAM17 inh: 0

Results for COc1ccc(-n2c(COc3ccccc3)nnc2SCC(=O)Nc2ccccc2-c2ccccc2)cc1 ?
ADAM10 inh: 20*; ADAM17 inh: 11*; ADAM10 confirm: 6; ADAM17 counter: 3; ADAM10 ctr: 24*; ADAM17 confirm: 13*

Results for Cc1[nH]c2ccccc2c1C(=O)COC(=O)c1c(-c2c(F)cccc2Cl)noc1C ?
ADAM10 inh: 26*; A3G deaminase: -7; CendR NRP1 mod: -7; A3A deaminase: -6; ADAM17 inh: 13*; ADAM10 confirm: 5; ADAM17 counter: 2; ADAM10 ctr: 32*; ADAM17 confirm: 17*

What do the screens show for `Cc1ccc(-n2c(SCC(=O)Nc3cccc(S(N)(=O)=O)c3)nc3ccccc32)cc1`?
ADAM10 inh: 20*; A3G deaminase: -6; CendR NRP1 mod: 12; A3A deaminase: 12; ADAM17 inh: 12*; ADAM10 confirm: 11; ADAM17 counter: 4; ADAM10 ctr: 26*; ADAM17 confirm: 14*

Results for CCOc1cc(/C=N\NC(=O)c2ccc(C)nc2)cc([N+](=O)[O-])c1O ?
ADAM10 inh: 10; A3G deaminase: -2; CendR NRP1 mod: -2; A3A deaminase: 5; ADAM17 inh: 4

What do the screens show for `O=C(CSC1CC(=O)N(CC(c2ccccc2)c2ccccc2)C1=O)Nc1ccc(Cl)cc1` (centres undefined)?
ADAM10 inh: 25*; CendR NRP1 mod: 6; ADAM17 inh: 16*; ADAM10 confirm: 9; ADAM17 counter: 3; ADAM10 ctr: 32*; ADAM17 confirm: 20*

What do the screens show for `CCC[C@H]1[C@@H](OC(=O)NCc2cccc(C(F)(F)F)c2)CC[C@@]23CCCN2C(=O)CCC[C@@H]13`?
ADAM10 inh: 13; ADAM17 inh: 7

What do the screens show for `Cc1cc(C)cc(NS(=O)(=O)c2ccc(NC(=S)NC(=O)c3ccc(Br)o3)cc2)c1`?
ADAM10 inh: 21*; A3G deaminase: 1; CendR NRP1 mod: -9; A3A deaminase: 4; ADAM17 inh: 11*; ADAM10 confirm: 10; ADAM17 counter: 4; ADAM10 ctr: 29*; ADAM17 confirm: 14*

Results for Cc1cc(N2CCCCC2)nc(SCc2ccc(C#N)cc2)n1 ?
ADAM10 inh: 26*; A3G deaminase: -1; CendR NRP1 mod: -6; A3A deaminase: 0; ADAM17 inh: 8.6*; ADAM10 confirm: 3; ADAM17 counter: 0; ADAM10 ctr: 20*; ADAM17 confirm: 13*
